“And” between values parts separate entries of the source, which are not always exact repeats. Equal entries are not always repeated. Records with an inconclusive call do not appear. A call without a number means that no potency is given here. Some structures have more than one record in an assay (separate samples or runs), and their calls can disagree. The source made the active and inactive calls. The call rests on the fitted dose curve; in most records, active means well fitted cell-killing curve with a large enough effect in the repeat runs; inconclusive means weak or mixed curves, or effect the other way; inactive means no such curve, though single readings can be large or run the other way.
Assay: qHTS assay to identify small molecule antagonists of the retinoid-related orphan receptor gamma (ROR-gamma) signaling pathway - cell viability counter screen (AID 1159520); further: nearly all actives have a fitted effect of over 50% in size
Details: Tet-on RORgamma CHO cells viability, ATP luminescence, 16 h; series mostly up to 92.4 µM; activity, negative = cytotoxicity: at the top concentration
Source text: U.S. Tox21 Program National Center for Advancing Translational Sciences [NCATS] NIH Chemical Genomics Center [NCGC] U.S. Environmental Protection Agency [EPA] National Institutes of Environmental Health Sciences [NIEHS] National Toxicology Program [NTP] U.S. Food and Drug Administration [FDA] Tox21 Assay Overview: Nuclear steroid hormone receptors are involved in many biological processes including inflammatory responses, cell proliferation, and apoptosis. Environmental factors or compounds disrupting these nuclear receptor pathways and gene expression may promote susceptibility to immunotoxicants and autoimmune diseases. One important group of these expression factors are the retinoid-related orphan receptors. To assess compounds that may interfere with the retinoid-related orphan receptor gamma (ROR-gamma) transcription factor, a cell-based luciferase assay was used. The CHO cell-based assay utilizes a TET-inducible ROR expression factor and ROR response element-LUC reporter gene. Reporter gene activity was induced using Doxycycline Hyclate and measured after 16 hr incubation. Tet-on ROR gamma CHO cells were used to screen against the Tox21 10K compound library for cytotoxicity by measuring the viability of the cells based on the quantitation of the ATP.
Tox21 Assay Protocol Summary: Tet-on ROR gamma CHO cells were dispensed at 1,000 cells in 4 uL of culture medium per well into white wall/solid bottom 1536-well plates using a Multidrop Combi (Thermo Scientific, Waltham, MA) dispenser. Following incubation at 37 C and 5% CO2 for 4 hr, 23 nL of compounds dissolved in DMSO, positive controls or DMSO only were transferred by a Pintool station (Kalypsys, San Diego, CA) and after 2 hr incubation at 37 C, one ul of 1 uM (final concentration) of Doxycycline Hyclate was added to all the wells by using a Flying Reagent Dispenser (FRD) (Aurora Discovery, San Diego, CA). After 16 hr incubation at 37 C and 5% CO2, 5 uL of CellTiter-Glo reagent (Promega Corporation, Madison, WI) was added to each assay plate using FRD. After 30 min incubation at room temperature, luminescence was quantified on a ViewLux plate reader (Perkin Elmer, Waltham, MA).
Potency means the concentration at half of the fitted maximal effect.

Row | SMILES | Potency | activity, negative = cytotoxicity
1 | C=CCc1ccc(OC)cc1 | inactive | 
2 | Cc1ccc(OP(=O)(Oc2ccc(C)cc2)Oc2ccc(C)cc2)cc1 | inactive | 
3 | CCC(C)c1cc([N+](=O)[O-])cc([N+](=O)[O-])c1O (stereo not given) |  | 2.55% (inactive)
4 | C[C@]12CCC(=O)C(O)=C1CC[C@@H]1[C@@H]2CC[C@]2(C)C(=O)CC[C@@H]12 | inactive | 
5 | Cc1c(COC(=O)[C@@H]2[C@H](/C=C(\Cl)C(F)(F)F)C2(C)C)cccc1-c1ccccc1 |  | 1.44% (inactive)
6 | C=C(C)[C@H]1Cc2c(ccc3c2O[C@@H]2COc4cc(OC)c(OC)cc4[C@@H]2C3=O)O1 |  | -30.3% (inactive)
7 | c1ccc(N=Nc2ccccc2)cc1 | inactive | 
8 | CCOc1cc(C=O)ccc1O | inactive | 
9 | Nc1c(Cl)cc([N+](=O)[O-])cc1Cl |  | -0.746% (inactive)
10 | O=Cc1ccco1 | inactive | 
11 | CCN(N=O)C(N)=O | inactive | 
12 | c1ccc(NNc2ccccc2)cc1 |  | -20.4% (inactive)
13 | O=c1oc2ccccc2c(O)c1C(CC(O)c1ccc(-c2ccc(Br)cc2)cc1)c1ccccc1 (stereo not given) | inactive | 
14 | O=P(Oc1ccccc1)(Oc1ccccc1)Oc1ccccc1 | inactive | 
15 | Cc1cc(Cl)ccc1OCCCC(=O)O | inactive | 
16 | CCC(C)(C)c1ccc(O)cc1 | inactive | 
17 | CCOCN(C(=O)CCl)c1c(C)cccc1CC | inactive | 
18 | CC(C)c1ccc(CO)cc1 | inactive | 
19 | O=C(CCl)c1ccccc1 | inactive and 61.1 µM (active) | 
20 | S=C1NCCN1 | inactive | 

Row | SMILES | Potency | activity, negative = cytotoxicity
21 | O=S(=O)(Oc1ccc(Cl)cc1)c1ccc(Cl)cc1 | inactive | 
22 | CC(C)(C)c1ccccc1O | inactive | 
23 | O=C(O)C(F)(F)C(F)(F)C(F)(F)C(F)(F)C(F)(F)C(F)(F)C(F)(F)F | inactive | 
24 | C=C(C)C(=O)OCC1CO1 (stereo not given) | inactive | 
25 | O=C(Nc1ccc(Br)cc1)c1cc(Br)cc(Br)c1O | 27.2 µM (active) and 17.2 µM (active) | 
26 | NC(=S)Nc1ccccc1 | inactive | 
27 | CC(O)CCO (stereo not given) | inactive | 
28 | Cc1cc(C)cc(C)c1 | inactive | 
29 | OCC(O)CO | inactive | 
30 | CCN(CC)C(=O)SCc1ccc(Cl)cc1 | inactive | 
31 | Clc1nc(Cl)nc(Cl)n1 | inactive | 
32 | N#Cc1cc(Br)c(O)c(Br)c1 |  | -16.1% (inactive)
33 | c1ccc(P(c2ccccc2)c2ccccc2)cc1 | inactive | 
34 | NNC(=S)NN | inactive | 
35 | O=C(O)CC[N+](=O)[O-] | inactive | 
36 | Nc1ccncc1 | inactive | 
37 | C1=Cc2cccc3cccc1c23 | inactive | 
38 | CC(C)(c1cc(Cl)c(O)c(Cl)c1)c1cc(Cl)c(O)c(Cl)c1 | inactive | 
39 | Nc1cccnc1 | inactive | 
40 | Cc1ccc(N)c(N)c1 | inactive | 

Reference: PubChem BioAssay (Tox21)
